# Measured values from paper PMC7862700, “An all-to-all approach to the identification of sequence-specific readers for epigenetic DNA modifications on cytosine”.
# Tests used:
# Test in all cases: DAPPL (digital affinity profiling via proximity ligation, sequencing); 10 mM Tris-HCl pH 7.5, 50 mM NaCl, 1 mM DTT, 4% glycerol, room temperature, 30 min; GST-TFs on glutathione beads, 16-mer random dsDNA library, 0.1% formaldehyde crosslink after washing; high values mean tight binding
# FEV = molecular target: T1, FEV (Homo sapiens, UniProt Q99581 1-238); conditions: protein: recombinant; tags: N-terminal GST; dsDNA, one strand shown
# T1 sequence: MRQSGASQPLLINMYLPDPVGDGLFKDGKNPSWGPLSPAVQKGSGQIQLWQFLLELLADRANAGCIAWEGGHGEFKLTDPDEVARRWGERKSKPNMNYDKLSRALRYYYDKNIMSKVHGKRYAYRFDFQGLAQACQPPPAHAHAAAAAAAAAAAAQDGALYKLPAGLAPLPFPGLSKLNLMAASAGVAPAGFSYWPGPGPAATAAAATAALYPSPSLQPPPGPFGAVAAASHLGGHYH
# How it was run: (§1)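 Binding signal is defined as a hexamer's read frequency for one factor over its frequency for the tag-only sample. To obtain reads, GST-fused human transcription factors were expressed in yeast, captured on glutathione beads, barcoded with DNA and pooled with that sample. Pools met 200 nmole of a 16-mer random double-stranded DNA library in Tris/NaCl/DTT/glycerol buffer for 30 min at room temperature before washing, 0.1% formaldehyde crosslinking, proximity ligation (BsaI/T4 ligase, 1 h, 37 °C), PCR and Illumina NextSeq500 sequencing.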
# ETV5 = ETV5 (Homo sapiens, UniProt P41161 1-510); conditions: protein: recombinant; tags: N-terminal GST; dsDNA, one strand shown
# ETV5, sequence (P41161 whole entry): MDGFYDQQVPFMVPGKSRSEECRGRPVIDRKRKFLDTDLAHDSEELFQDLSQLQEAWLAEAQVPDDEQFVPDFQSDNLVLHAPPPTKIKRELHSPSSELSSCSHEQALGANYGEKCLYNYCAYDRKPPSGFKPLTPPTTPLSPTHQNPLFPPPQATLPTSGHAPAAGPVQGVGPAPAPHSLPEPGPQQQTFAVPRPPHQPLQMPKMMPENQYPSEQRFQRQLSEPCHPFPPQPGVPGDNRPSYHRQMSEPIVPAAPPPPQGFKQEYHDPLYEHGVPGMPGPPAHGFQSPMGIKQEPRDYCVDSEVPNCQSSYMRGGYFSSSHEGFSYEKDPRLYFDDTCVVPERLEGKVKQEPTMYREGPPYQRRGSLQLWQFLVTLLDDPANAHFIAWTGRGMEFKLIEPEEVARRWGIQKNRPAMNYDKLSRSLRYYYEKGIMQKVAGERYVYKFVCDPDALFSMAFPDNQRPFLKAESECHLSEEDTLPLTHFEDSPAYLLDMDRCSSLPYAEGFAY
# How it was run: as §1
# HSF1 = HSF1 (Homo sapiens, UniProt Q00613 1-529); conditions: protein: recombinant; tags: N-terminal GST; chain copies: 3; dsDNA, one strand shown
# HSF1, sequence (Q00613 whole entry): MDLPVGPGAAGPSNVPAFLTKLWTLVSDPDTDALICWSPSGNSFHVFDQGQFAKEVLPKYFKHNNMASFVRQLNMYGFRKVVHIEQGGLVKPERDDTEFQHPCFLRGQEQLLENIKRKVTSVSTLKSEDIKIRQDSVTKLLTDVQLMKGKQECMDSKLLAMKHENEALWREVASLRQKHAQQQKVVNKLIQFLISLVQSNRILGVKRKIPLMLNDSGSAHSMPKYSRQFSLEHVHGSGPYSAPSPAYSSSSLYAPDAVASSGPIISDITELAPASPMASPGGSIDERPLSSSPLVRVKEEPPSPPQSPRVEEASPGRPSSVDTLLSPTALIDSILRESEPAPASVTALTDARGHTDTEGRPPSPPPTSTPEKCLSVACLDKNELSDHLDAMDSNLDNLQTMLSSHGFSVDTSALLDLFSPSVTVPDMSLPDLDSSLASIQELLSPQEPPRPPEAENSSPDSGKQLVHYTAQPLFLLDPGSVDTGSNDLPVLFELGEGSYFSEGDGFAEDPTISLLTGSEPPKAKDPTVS
# How it was run: as §1
# SPIC = molecular target: T2, SPIC (Homo sapiens, UniProt Q8N5J4 1-248); conditions: protein: recombinant; tags: N-terminal GST; dsDNA, one strand shown
# T2 sequence: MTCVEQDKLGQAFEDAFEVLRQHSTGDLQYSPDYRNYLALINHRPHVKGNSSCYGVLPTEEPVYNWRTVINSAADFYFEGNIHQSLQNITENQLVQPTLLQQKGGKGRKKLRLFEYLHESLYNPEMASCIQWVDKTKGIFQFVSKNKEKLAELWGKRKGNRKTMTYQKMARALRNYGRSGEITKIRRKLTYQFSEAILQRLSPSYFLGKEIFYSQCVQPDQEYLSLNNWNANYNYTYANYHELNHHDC
# How it was run: as §1
# ELF4 = ELF4 (Homo sapiens, UniProt Q99607 1-663); conditions: protein: recombinant; tags: N-terminal GST; dsDNA, one strand shown
# ELF4, sequence (Q99607 whole entry): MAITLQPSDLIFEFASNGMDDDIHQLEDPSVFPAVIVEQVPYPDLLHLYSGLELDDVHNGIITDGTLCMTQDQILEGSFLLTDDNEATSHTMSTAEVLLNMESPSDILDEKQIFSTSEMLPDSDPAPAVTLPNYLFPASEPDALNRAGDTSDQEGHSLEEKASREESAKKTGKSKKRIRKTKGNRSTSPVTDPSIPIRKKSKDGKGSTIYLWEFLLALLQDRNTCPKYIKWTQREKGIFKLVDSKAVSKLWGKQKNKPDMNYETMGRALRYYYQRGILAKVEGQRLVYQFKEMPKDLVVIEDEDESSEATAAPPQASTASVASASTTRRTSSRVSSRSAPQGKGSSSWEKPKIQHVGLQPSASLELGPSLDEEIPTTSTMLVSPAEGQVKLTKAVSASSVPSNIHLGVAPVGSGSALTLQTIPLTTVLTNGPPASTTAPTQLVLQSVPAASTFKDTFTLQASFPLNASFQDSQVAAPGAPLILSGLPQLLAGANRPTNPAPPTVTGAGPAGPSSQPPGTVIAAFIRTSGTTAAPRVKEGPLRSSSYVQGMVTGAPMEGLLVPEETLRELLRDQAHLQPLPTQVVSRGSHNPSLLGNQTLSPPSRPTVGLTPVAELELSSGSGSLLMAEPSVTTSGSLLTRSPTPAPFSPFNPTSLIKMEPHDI
# How it was run: as §1
# ELK4 = molecular target: T3, ELK4 (Homo sapiens, UniProt P28324-2 1-405); conditions: protein: recombinant; tags: N-terminal GST; dsDNA, one strand shown
# T3 sequence: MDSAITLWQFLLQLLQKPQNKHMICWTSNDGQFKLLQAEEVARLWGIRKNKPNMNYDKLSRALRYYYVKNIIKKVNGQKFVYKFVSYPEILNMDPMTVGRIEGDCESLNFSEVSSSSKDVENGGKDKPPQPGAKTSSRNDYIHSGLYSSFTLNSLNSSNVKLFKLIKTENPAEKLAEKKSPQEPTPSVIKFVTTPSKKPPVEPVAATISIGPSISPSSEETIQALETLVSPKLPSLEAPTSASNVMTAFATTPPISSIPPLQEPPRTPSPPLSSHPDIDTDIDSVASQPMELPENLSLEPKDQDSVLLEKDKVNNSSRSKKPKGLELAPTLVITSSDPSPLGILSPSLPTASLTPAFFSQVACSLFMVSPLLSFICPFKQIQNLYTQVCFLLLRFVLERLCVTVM
# How it was run: as §1
# ETV2 = molecular target: T4, ETV2 (Homo sapiens, UniProt O00321 1-342); conditions: protein: recombinant; tags: N-terminal GST; dsDNA, one strand shown
# T4 sequence: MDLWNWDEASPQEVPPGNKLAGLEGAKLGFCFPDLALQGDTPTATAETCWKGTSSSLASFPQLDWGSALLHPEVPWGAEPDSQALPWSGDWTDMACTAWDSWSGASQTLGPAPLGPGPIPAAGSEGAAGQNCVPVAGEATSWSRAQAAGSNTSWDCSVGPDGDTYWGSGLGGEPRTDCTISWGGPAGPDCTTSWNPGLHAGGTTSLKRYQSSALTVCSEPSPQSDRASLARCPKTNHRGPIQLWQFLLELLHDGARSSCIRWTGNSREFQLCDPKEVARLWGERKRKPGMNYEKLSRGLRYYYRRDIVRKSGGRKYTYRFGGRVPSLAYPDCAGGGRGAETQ
# How it was run: as §1
# ELF3 = molecular target: T5, ELF3 (Homo sapiens, UniProt P78545 1-371); conditions: protein: recombinant; tags: N-terminal GST; dsDNA, one strand shown
# T5 sequence: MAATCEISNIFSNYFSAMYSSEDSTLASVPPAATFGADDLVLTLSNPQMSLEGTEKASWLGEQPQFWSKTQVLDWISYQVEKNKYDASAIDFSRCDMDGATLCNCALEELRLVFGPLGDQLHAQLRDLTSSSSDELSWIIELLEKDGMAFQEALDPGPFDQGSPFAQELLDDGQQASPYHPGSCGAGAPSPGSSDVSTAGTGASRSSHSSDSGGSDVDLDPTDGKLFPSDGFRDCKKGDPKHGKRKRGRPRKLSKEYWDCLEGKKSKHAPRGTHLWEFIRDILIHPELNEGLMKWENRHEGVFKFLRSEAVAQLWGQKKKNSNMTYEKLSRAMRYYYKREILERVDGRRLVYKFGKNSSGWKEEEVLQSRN
# How it was run: as §1
# CRX = CRX (Homo sapiens, UniProt O43186 1-299); conditions: protein: recombinant; tags: N-terminal GST; dsDNA, one strand shown
# CRX, sequence (O43186 whole entry): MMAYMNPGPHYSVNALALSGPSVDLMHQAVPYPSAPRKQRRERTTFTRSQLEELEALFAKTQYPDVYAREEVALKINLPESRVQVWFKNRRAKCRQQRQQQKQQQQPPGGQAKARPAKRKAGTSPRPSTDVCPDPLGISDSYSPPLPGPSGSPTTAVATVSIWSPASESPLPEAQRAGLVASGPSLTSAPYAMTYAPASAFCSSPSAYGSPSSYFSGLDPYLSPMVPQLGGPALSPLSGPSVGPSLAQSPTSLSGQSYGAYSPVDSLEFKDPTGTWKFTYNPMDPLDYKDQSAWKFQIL
# How it was run: as §1
# ETV1 = ETV1 (Homo sapiens, UniProt P50549 1-477); conditions: protein: recombinant; tags: N-terminal GST; dsDNA, one strand shown
# ETV1, sequence (P50549 whole entry): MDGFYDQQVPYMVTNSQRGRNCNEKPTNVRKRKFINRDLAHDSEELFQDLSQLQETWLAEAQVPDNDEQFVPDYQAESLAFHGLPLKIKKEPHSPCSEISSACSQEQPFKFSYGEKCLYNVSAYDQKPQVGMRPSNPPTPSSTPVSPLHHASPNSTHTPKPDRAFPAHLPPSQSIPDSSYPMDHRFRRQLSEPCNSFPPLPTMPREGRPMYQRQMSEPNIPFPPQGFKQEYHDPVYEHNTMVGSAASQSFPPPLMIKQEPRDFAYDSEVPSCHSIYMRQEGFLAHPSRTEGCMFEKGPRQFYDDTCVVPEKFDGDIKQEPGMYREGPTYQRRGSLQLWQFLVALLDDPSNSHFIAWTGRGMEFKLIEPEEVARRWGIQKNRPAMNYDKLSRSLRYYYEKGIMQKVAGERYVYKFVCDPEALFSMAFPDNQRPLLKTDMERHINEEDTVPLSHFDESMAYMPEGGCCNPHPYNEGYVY
# How it was run: as §1
# ERF = molecular target: T6, ERF (Homo sapiens, UniProt P50548 1-548); conditions: protein: recombinant; tags: N-terminal GST; dsDNA, one strand shown
# T6 sequence: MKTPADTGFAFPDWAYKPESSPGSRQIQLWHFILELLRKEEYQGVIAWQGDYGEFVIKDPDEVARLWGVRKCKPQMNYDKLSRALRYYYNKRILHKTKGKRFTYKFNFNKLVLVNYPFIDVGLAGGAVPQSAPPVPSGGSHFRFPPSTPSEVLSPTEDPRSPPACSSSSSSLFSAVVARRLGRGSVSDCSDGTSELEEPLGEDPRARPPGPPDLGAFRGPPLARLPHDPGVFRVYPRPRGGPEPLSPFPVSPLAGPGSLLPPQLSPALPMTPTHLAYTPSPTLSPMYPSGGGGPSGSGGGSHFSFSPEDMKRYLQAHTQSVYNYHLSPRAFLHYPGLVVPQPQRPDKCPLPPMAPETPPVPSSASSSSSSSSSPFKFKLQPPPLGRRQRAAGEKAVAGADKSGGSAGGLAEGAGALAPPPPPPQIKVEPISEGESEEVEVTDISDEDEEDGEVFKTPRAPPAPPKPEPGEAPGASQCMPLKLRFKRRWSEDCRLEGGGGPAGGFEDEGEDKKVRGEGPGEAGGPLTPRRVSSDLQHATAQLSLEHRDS
# How it was run: as §1
# ETV3L = molecular target: T7, ETV3L (Homo sapiens, UniProt Q6ZN32 1-361); conditions: protein: recombinant; tags: N-terminal GST; dsDNA, one strand shown
# T7 sequence: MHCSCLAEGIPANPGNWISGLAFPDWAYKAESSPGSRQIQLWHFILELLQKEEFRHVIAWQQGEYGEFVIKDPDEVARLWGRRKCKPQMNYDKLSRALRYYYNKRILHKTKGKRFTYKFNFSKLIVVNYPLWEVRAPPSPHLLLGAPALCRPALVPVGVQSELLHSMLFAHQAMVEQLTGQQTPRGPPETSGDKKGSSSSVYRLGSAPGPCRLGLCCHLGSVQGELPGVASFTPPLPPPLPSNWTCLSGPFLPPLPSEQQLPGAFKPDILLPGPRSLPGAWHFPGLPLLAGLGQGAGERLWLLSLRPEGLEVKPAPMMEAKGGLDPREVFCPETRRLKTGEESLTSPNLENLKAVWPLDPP
# How it was run: as §1
# ETS2 = molecular target: T8, ETS2 (Homo sapiens, UniProt P15036 1-469); conditions: protein: recombinant; tags: N-terminal GST; dsDNA, one strand shown
# T8 sequence: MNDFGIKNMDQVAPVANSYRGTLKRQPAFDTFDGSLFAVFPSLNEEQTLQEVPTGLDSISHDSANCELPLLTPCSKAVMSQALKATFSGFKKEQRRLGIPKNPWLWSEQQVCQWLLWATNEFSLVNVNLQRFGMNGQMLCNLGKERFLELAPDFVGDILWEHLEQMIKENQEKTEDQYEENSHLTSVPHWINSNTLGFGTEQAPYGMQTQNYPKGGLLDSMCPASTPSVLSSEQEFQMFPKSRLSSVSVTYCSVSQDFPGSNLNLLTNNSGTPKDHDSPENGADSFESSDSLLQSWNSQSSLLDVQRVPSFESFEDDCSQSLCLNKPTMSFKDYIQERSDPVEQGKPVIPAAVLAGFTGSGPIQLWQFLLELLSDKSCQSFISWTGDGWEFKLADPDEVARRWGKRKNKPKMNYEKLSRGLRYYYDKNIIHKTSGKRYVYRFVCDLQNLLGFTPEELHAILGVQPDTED
# How it was run: as §1
# SPDEF = molecular target: T9, SPDEF (Homo sapiens, UniProt O95238 1-335); conditions: protein: recombinant; tags: N-terminal GST; dsDNA, one strand shown
# T9 sequence: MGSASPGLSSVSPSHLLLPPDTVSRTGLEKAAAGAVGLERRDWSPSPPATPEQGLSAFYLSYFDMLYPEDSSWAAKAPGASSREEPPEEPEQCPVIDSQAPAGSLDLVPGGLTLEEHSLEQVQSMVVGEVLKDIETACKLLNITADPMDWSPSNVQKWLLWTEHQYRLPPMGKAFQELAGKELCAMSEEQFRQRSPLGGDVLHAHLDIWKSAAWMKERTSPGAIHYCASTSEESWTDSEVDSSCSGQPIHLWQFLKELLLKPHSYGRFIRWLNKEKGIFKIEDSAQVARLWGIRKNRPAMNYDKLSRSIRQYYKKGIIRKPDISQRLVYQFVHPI
# How it was run: as §1
# ETV7 = molecular target: T10, ETV7 (Homo sapiens, UniProt Q9Y603 1-341); conditions: protein: recombinant; tags: N-terminal GST; dsDNA, one strand shown
# T10 sequence: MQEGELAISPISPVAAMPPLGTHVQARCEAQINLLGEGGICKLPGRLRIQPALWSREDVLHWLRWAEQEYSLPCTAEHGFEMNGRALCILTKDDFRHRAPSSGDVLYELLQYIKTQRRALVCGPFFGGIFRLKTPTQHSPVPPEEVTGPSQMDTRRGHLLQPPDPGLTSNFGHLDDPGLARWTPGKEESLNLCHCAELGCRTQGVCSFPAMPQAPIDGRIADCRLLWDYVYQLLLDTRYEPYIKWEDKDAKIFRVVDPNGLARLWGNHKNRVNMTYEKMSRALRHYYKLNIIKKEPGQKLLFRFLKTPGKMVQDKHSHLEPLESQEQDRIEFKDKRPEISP
# How it was run: as §1
# ELF5 = molecular target: T11, ELF5 (Homo sapiens, UniProt Q9UKW6-2 1-255); conditions: protein: recombinant; tags: N-terminal GST; dsDNA, one strand shown
# T11 sequence: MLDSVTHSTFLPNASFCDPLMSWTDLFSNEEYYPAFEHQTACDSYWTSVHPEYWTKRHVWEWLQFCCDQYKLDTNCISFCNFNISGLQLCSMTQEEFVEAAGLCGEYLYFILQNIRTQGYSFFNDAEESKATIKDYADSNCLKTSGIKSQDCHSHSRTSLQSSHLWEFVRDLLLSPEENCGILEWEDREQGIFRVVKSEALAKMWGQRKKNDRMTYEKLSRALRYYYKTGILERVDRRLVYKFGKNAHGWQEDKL
# How it was run: as §1
# ETV3 = molecular target: T12, ETV3 (Homo sapiens, UniProt P41162-2 1-143); conditions: protein: recombinant; tags: N-terminal GST; dsDNA, one strand shown
# T12 sequence: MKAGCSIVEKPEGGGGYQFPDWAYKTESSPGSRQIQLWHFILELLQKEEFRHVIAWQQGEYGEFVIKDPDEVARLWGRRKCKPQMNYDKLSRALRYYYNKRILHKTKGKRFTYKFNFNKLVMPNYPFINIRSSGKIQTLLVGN
# How it was run: as §1
# ETV6 = ETV6 (Homo sapiens, UniProt P41212 1-452); conditions: protein: recombinant; tags: N-terminal GST; dsDNA, one strand shown
# ETV6, sequence (P41212 whole entry): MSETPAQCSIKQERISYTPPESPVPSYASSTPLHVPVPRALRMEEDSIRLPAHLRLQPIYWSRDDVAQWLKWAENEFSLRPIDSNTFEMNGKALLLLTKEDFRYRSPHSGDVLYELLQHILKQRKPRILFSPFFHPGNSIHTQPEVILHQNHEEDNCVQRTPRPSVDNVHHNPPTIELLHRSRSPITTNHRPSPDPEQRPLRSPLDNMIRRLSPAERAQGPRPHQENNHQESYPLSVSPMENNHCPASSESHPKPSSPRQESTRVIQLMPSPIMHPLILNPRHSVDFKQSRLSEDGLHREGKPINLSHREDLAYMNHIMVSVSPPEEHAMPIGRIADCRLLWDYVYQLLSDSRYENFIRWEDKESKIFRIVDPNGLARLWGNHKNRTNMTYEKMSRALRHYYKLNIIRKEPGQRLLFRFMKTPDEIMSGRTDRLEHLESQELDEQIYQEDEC
# How it was run: as §1
sequence,measurement,setting,value
ATGAAC,binding signal,FEV,"1.26 fold enrichment (6-mer frequency, TF over GST control)"
same,binding signal,ETV5,"1.29 fold enrichment (6-mer frequency, TF over GST control)"
same,binding signal,HSF1,"1.21 fold enrichment (6-mer frequency, TF over GST control)"
same,binding signal,SPIC,"1.39 fold enrichment (6-mer frequency, TF over GST control)"
same,binding signal,ELF4,"1.36 fold enrichment (6-mer frequency, TF over GST control)"
same,binding signal,ELK4,"1.31 fold enrichment (6-mer frequency, TF over GST control)"
same,binding signal,ETV2,"1.11 fold enrichment (6-mer frequency, TF over GST control)"
same,binding signal,ELF3,"1.38 fold enrichment (6-mer frequency, TF over GST control)"
same,binding signal,CRX,"1.13 fold enrichment (6-mer frequency, TF over GST control)"
same,binding signal,ETV1,"1.38 fold enrichment (6-mer frequency, TF over GST control)"
same,binding signal,ERF,"1.26 fold enrichment (6-mer frequency, TF over GST control)"
same,binding signal,ETV3L,"1.28 fold enrichment (6-mer frequency, TF over GST control)"
same,binding signal,ETS2,"1.29 fold enrichment (6-mer frequency, TF over GST control)"
same,binding signal,SPDEF,"1.18 fold enrichment (6-mer frequency, TF over GST control)"
same,binding signal,ETV7,"1.2 fold enrichment (6-mer frequency, TF over GST control)"
same,binding signal,ELF5,"1.29 fold enrichment (6-mer frequency, TF over GST control)"
same,binding signal,ETV3,"1.28 fold enrichment (6-mer frequency, TF over GST control)"
same,binding signal,ETV6,"1.24 fold enrichment (6-mer frequency, TF over GST control)"
